The list is not random: actives were taken first. Their share in the collection is about 7.8%.
Lassa entry inh: qHTS for Inhibitors of binding or entry into cells for Lassa Virus | Potency, µM (top dose mostly 37.9 µM), inactives show top-dose activity change, negative = inhibition, usual class: inhibitors | Lassa virus pseudotype entry inhibition, cell reporter | 300,000 tested, 1.2% active; calls by dose curve; tested in HEK293 cells; also: potency is read from the fitted curve at half-maximal effect; nearly all actives have a fitted effect of over 50% in size
HCV inhibitor: qHTS Assay for Inhibitors of Hepatitis C Virus (HCV). Huh7.5.1 HCVcc-Cre infection, luciferase reporter, 44 h. Potency, µM (doses to about 41.8 µM), inactives show at the highest dose activity change, negative = inhibition, usual class: inhibitors. 340,000 tested, 3.4% active; active = well fitted inhibition curve with a large enough effect; inconclusive = small, poorly fitted or top-dose-only effect, or another doubt; inactive = no such curve, though single readings can be large or run the other way; also: potency is read from the fitted curve at half-maximal effect
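Cells (1,000/well) were plated 4 h before compound, then infected with HCVcc-Cre virus (~0.5 moi). After 44 h further culture, infection was read as luciferase luminescence following a 15 min substrate incubation at room temperature.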
HCMV antiviral: qHTS Assay for inhibitors of the human cytomegalovirus (HCMV) | HFF cells, HCMV-luciferase reporter, 72 h; stronger effect = lower value | activity change, negative = inhibition, % at 57.5 µM | 410,000 tested, 4.5% active | AID 1259415, 2018; in the data active = activity change below about -60%; inconclusive = no clear call, values can overlap the other calls; inactive = above about -39%
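Two compound doses tested in HFFs infected with HCMV-luciferase, MOI 1 PFU/cell, 72 h at 37C. Lysate luminescence read with OneGlo; data normalized against buffer-only and 10uM Salinomycin inhibitor controls.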
VACV Venus inh: qHTS for Stage-Specific Inhibitors of Vaccinia Orthopoxvirus: Venus Reporter Primary qHTS; Potency, µM (top dose mostly 36.5 µM), for inactives: top-dose activity change, negative = inhibition, usual class: inhibitors; AID 720580, 2013; Vaccinia virus Venus reporter expression, fluorescence; 330,000 tested, 0.46% active; calls by dose curve; tested in A549 cells; also: potency is read from the fitted curve at half-maximal effect; nearly all actives have a fitted effect of over 30% in size
Marburg entry inh: qHTS for inhibitors of binding or entry into cells for Marburg Virus | Marburg virus pseudotyped entry inhibition, cell reporter | Potency, µM (titrated, usually from 37.8 µM), without a hit: top-dose activity change, negative = inhibition, hits mostly inhibitors | 300,000 tested, 1.8% active; calls by dose curve; tested in HEK293 cells; also: potency is read from the fitted curve at half-maximal effect
VACV mCherry inh: qHTS for Stage-Specific Inhibitors of Vaccinia Orthopoxvirus: mCherry Reporter Primary qHTS | Vaccinia virus mCherry reporter infection, fluorescence | Potency, µM (top dose mostly 36.5 µM), without a hit: top-dose activity change, negative = inhibition, hits mostly inhibitors | 310,000 tested, 0.63% active | AID 720579, 2013; calls by dose curve; tested in A549 cells; also: potency is read from the fitted curve at half-maximal effect; nearly all actives have a fitted effect of over 35% in size
Active calls of the source: *; i = inactive; u = inconclusive; x = no result shown; [ ] = another dose, or the depositor's remark. % is scaled to controls: 0 for no effect and ±100 for the full control effect.

SMILES	Lassa entry inh	HCV inhibitor	HCMV antiviral	VACV Venus inh	Marburg entry inh	VACV mCherry inh
CC(=O)c1c2c3c(cccc3n(C)c1=O)C(=O)c1ccccc1-2	x	3%	x	x	x	x
CC(=O)Nc1ccc(S(=O)(=O)N2CCCCC2c2cccnc2)cc1 (stereo not given)	-2%	3%	-15	x	8%	x
Cc1ccc(NC(=O)CN(C)C(=O)c2cccnc2Nc2cccc(C(F)(F)F)c2)cc1	x	u	-60*	x	x	x
O=C(NNC(=O)OCc1ccccc1)OCc1ccccc1	u	16%	-99*	6%	u	i
CN1CCN(NC(=O)c2cn(-c3ccccc3)nc2-c2ccc(OC(F)F)cc2)CC1	7%	-6%	-38	-24%	7.1µM*	-21%
COc1cc2c(cc1OC)C(c1ccc(-c3ccccc3Cl)o1)=NCC2	u	5.6µM*	-19	x	21µM*	x
CCOc1ccc(CCNC(=O)c2ccc(OCc3c(C)noc3C)cc2)cc1OCC	u	u	-97*	-17%	u	-2%
CC(=O)c1c(C)[nH]c(C(=O)OCC(=O)NCCCc2ccccc2)c1C	x	u	-13	x	x	x
CCOC(=O)CC(NC(=O)c1cc2cc(Cl)ccc2oc1=O)c1ccc(C)cc1 (stereo not given)	-1%[46.1 µM]	x	-8	-10%	-14%[46.1 µM]	-9%
CCN(Cc1ccccc1)S(=O)(=O)c1ccc(C(=O)Nc2nnc(-c3ccccc3OC)o2)cc1	u	7%	-61*	-14%	u	i
C=CC[C@]1(C(=O)OC)C=C[C@H](C)[C@@H](c2ccccc2)N1C(=O)C(F)(F)F	x	x	x	x	-15%[14.2 µM]	x
CCC(=O)NC(c1ccco1)c1cc(Cl)c2cccnc2c1O (stereo not given)	u	6.3µM*	-97*	u	u	7.9µM*
CCc1ccc(N2C(=O)N(CC(=O)C(C)(C)C)c3ccccc3S2(=O)=O)cc1	29%[46.1 µM]	x	9	-22%	x	-6%
CCC(COC)NC(=O)c1cnn(-c2ncc3c(n2)-c2ccccc2CC3)c1C (stereo not given)	x	x	x	-12%	x	-20%
Cc1c(-c2nsc(NC(=O)c3cccs3)n2)nnn1-c1ccc(Cl)cc1	-2%[46.1 µM]	x	u	-15%	x	-2%
Fc1ccc(CN2CCN(c3ncnc4scc(-c5ccc(F)cc5)c34)CC2)cc1	x	-25%	-86*	x	x	x
CN(C)c1ccc(/C=C2\SC(=O)N(CCc3nnc(N)s3)C2=O)cc1	u	-18%	u	31%	1.1µM*	-7%
Nc1nnc(SCC(=O)NNC(=O)c2ccc(Cl)cc2)s1	x	19%	-73*	x	x	x
Cc1cc2c(cc1C)CSC(c1ccccc1O)SC2	-23%	u	u	x	u	x
CCn1cc(Cl)c(C(=O)Nc2cccc(C(F)(F)F)c2)n1	-15%	1%	7	-4%	-16%[46.1 µM]	-14%
C[C@H]1[C@@H](NS(=O)(=O)c2ccc3ccccc3c2)CC[C@@]23CCCN2C(=O)CCC[C@@H]13	x	x	-21	x	x	x
C/C=C(\NNC(C)=O)c1ccc(O)cc1	x	x	x	-15%	x	-17%
Cc1onc(-c2ccccc2Cl)c1C(N)=O	10%	19%	13	-1%	u	x
C=CCNc1oc(-c2cccc(Cl)c2)nc1C#N	x	x	32	x	x	x
CCOC(=O)[C@@H](C)N1[C@H](C)[C@H](c2ccccc2)Oc2cc(Br)ccc2S1(=O)=O	x	x	x	x	4.4µM*	x
SMILES	Lassa entry inh	HCV inhibitor	HCMV antiviral	VACV Venus inh	Marburg entry inh	VACV mCherry inh
Cc1ccccc1OCC(=O)Nc1cccc(C(=O)OCc2cc(=O)n3c(C)csc3n2)c1	14%[46.1 µM]	x	-89*	-20%	x	-14%
CCc1ccc(N2C(=O)NC(=O)/C(=C\C=C\c3ccco3)C2=O)cc1	x	u	-77*	x	x	x
Oc1ccc(/C=N/Nc2ccnc3cc(Cl)ccc23)cc1O	x	u	-60*	-11%	x	u
Cc1ccc(CN2C3CCCC2CC(NC(=S)NCc2ccccc2)C3)cc1 (stereo not given)	u	u	-67*	-21%	u	u
O=C(NCC1Cc2cccc(-c3ccccn3)c2O1)c1cnn2cccnc12 (stereo not given)	x	x	x	-15%	x	-21%
O=C(O)c1cccc(S(=O)(=O)Nc2ccc(S(=O)(=O)N3CCOCC3)cc2)c1	2%	17%	-34	-3%	-3%[46.1 µM]	0%
COc1cc(CN(C)CC2CCCN(CCc3cccc(C(F)(F)F)c3)C2)ccc1O (stereo not given)	u	13µM*	-17	-15%	u	-6%
O=C(C#Cc1ccccc1)c1ccccc1	x	x	-84*	u	x	u
CCCCc1c(-c2ccccc2OC)ncn1CCc1ccccc1OC	x	x	-68*	u	x	u
O=C(NC(Cc1c[nH]c2ccccc12)C(=O)O)c1cccs1 (stereo not given)	-6%	25%	-10	-5%	-2%[14.2 µM]	-1%
O=C(NCc1ccccc1)C(c1ccco1)N1CCN(C(=O)C2CCCO2)CC1 (stereo not given)	x	x	-7	-5%	x	-15%
COc1ccccc1Nc1nc(N2CCOCC2)nc(N2CCOCC2)n1	-9%[46.1 µM]	u	u	-15%	4µM*	-24%
CC(=Nc1ccccc1)C1=C(O)C(Cc2ccc(O)cc2)NC1=O (stereo not given)	u	21%	-69*	u	-24%	-15%
CCC(=O)N1c2ccccc2CC1C(=O)NCCCN1CCN(c2cccc(Cl)c2)CC1 (stereo not given)	-3%[46.1 µM]	x	-8	-3%	x	-9%
Cc1cc(NC(=O)COC(=O)c2c(Cl)cccc2Cl)no1	x	9%	-68*	x	x	x

Compound activity from PubChem.
